# Results from PubChem BioAssay.
# Active and inactive are the calls of the source.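 The calls were made as follows, unless noted: active = inhibition above 20% together with a positive visual image hit; inconclusive = visual image hit but inhibition not above 20%; inactive = no visual image hit.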
# Experiments:
# [1] = inhibitors of TNFa-induced NFkB p65 translocation, primary screen, imaging, HUVEC, MLSMR starter and 10KST1 sets (AID 438); settings: HUVEC TNFa-induced p65 nuclear translocation; cell count: measured here: nuclei count (cytotoxicity indicator), at 2.08 µM; inhibition: at 2 µM, stronger effect = higher value, 0% TNFa-plus-vehicle, 100% no-TNFa wells;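 also: compound added about 3h40 before a 20 min TNFalpha stimulation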;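 as to inhibition: signal is the nuclear over cytoplasmic p65 intensity ratio per well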
# [2] = reduction of polyQ htt aggregates in cells – imaging, exon1htt(103Q)mCFP cells, high-content imaging, primary screen (AID 483;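 active = visual image review flags a hit and inhibition of aggregation exceeds 20%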;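 also: compound exposure lasted 3 days before fixation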;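 as to nuclei count: percent of the per-plate median nuclei count of sample wells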); settings: exon1htt(103Q)mCFP cell line, aggregate imaging, at 2 µM; inhibition of aggregation: stronger effect = higher value; nuclei count: measured here: cell count, toxicity
# [3] = endothelial E-selectin expression blockers – imaging, HUVEC, immunofluorescence, MLSMR starter and 10KST1 sets, primary screen (AID 487;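 active = visually confirmed hit in the image check and inhibition above 20%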;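 as to inhibition: signal is fraction of cell area covered by stained E-selectin grains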;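 as to nuclei count: 100% = median nuclei count of all wells on the same plate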); settings: HUVEC TNFalpha-induced E-selectin immunofluorescence imaging, at 2 µM; inhibition: stronger effect = higher value; nuclei count: measured here: cell number, toxicity
# [4] = target: Voltage-gated potassium channel subunit beta-2 (Rattus norvegicus) (UniProt P62483); experiment: inhibitors of rat Kvbeta2 reductase activity – biochemical, NADPH fluorescence, primary screen (AID 622;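 active = fluorescence slope higher than the sample average by over 3 SD, cut at about -0.22 in these data, passing the limit was not always enough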;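 also: slope of raw intensity against log time taken from 70 to 1610 s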); settings: recombinant KvBeta, 4-cyanobenzaldehyde reduction, at 10 µM, stronger effect = higher value
# [5] = target: Voltage-gated potassium channel subunit beta-2 (Rattus norvegicus) (UniProt P62483); experiment: enhancers of rat Kvbeta2 NADPH turnover – biochemical, NADPH fluorescence, primary screen (AID 623;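 active = NADPH fluorescence slope more negative than the mean of all samples by about 3 SD, 99.7% confidence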;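 also: fluorescence intensity change per second fitted from 20 to 320 s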); settings: Recombinant KvBeta, NADPH fluorescence decrease slope, 10 min; at 10 µM; stronger effect = lower value
# [6] = target: Alpha-2C adrenergic receptor (Homo sapiens) (UniProt P18825); experiment: compounds altering alpha2C-coupled GIRK flux – cell-based, HEK293 alpha2C/GIRK1/2, thallium flux, primary screen (AID 624;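 active = fluorescence slope after compound addition differing from the mean of all screened samples at 99.7% confidence, in either direction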;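 also: slope of fluorescence ratio to pre-addition baseline per second over 15 to 24 s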); settings: thallium flux BTC fluorescence, at 10 µM, actives lie on both sides
# [7] = blockers of RIG-like receptor reporter activation – cell-based, Sendai virus stimulus, luciferase, 10K MLSCN set, TLR/RLR signaling modifier project, primary screen (AID 602276;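 active = inhibition at or above 50% at 10 µM; inactive = inhibition below 50%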;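 also: firefly luciferase from ISG56 promoter only with Renilla not read in this screen; 0% = Sendai virus plus DMSO and 100% = medium plus DMSO without virus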); settings: HEK293 RL24 IRF3 luciferase reporter, at 10 µM, stronger effect = higher value
# [8] = TLR3 IRF3 reporter activation blockers – cell-based, poly I:C stimulus, luciferase, 10K MLSCN set, primary screen (AID 602277;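 active = inhibition of the reporter signal at or above 50%; inactive = inhibition below 50%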); settings: HEK293-TLR3 RL24 IRF3 luciferase reporter, at 10 µM, stronger effect = higher value
# Sequence of Voltage-gated potassium channel subunit beta-2 (Rattus norvegicus) (P62483 whole entry, looked up): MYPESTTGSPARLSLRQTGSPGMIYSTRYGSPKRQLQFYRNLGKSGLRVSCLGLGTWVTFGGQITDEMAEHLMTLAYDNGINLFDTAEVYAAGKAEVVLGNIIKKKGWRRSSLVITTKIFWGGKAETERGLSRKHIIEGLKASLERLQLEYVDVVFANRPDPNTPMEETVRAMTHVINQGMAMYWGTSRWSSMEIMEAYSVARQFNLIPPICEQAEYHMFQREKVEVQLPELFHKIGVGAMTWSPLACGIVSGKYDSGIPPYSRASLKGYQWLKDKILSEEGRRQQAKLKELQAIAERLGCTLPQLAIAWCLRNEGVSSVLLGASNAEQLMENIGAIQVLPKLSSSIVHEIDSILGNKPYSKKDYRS
# Sequence of Alpha-2C adrenergic receptor (Homo sapiens) (P18825 whole entry, looked up): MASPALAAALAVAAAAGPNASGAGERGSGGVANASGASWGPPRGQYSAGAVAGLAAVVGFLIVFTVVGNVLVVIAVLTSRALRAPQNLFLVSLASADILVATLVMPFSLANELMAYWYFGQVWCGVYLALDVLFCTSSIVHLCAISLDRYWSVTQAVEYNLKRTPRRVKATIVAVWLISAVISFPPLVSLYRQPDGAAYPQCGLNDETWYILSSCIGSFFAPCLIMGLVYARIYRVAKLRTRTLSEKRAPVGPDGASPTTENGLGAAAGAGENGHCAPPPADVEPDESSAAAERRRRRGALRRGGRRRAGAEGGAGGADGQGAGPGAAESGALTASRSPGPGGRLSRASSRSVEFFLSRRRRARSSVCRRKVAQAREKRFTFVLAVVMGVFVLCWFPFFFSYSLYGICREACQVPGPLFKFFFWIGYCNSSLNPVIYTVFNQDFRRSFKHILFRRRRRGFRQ
SMILES,cell count [1],inhibition [1],inhibition of aggregation [2],nuclei count [2],inhibition [3],nuclei count [3],fluorescence slope [4],NADPH fluorescence slope [5],slope [6],inhibition [7],inhibition [8]
CCOC(=O)c1c(C)n(OCc2ccccc2)c2ccc3c(no[n+]3[O-])c12,437,4% (inactive),2.1% (inactive),104%,8.8% (inactive),111%,-0.484 (inactive),-1e-05 (inactive),0.00638 (inactive),2.55% (inactive),13.2% (inactive)
CCCC1(C(=O)OCC)NC(c2ccc(N(C)C)cc2)C2C(=O)N(c3ccc(F)cc3)C(=O)C21 (centres undefined),505,-10% (inactive),30.1% (inactive),69.8%,1.4% (inactive),134%,-0.398 (inactive),1e-06 (inactive),0.00411 (inactive),8.99% (inactive),23.9% (inactive)
CC1(C)OC(=O)C(=CNC(CCC(N)=O)C(=O)O)C(=O)O1 (centres undefined),679,3.6% (inactive),0.3% (inactive),117%,-16.8% (inactive),108%,-0.611 (inactive),-9.2e-07 (inactive),0.00611 (inactive),-19% (inactive),-5.5% (inactive)
COc1ccc(NC(=O)CN2CCN(S(=O)(=O)c3ccc(Cl)cc3)CC2)cc1,333,1.1% (inactive),17.3% (inactive),123%,5% (inactive),116%,-0.411 (inactive),-2.8e-05 (inactive),0.00382 (inactive),11.8% (inactive),17.3% (inactive)
O=C(c1ccccc1)c1ccncc1,391,7% (inactive),-9.4% (inactive),103%,-5.9% (inactive),119%,-0.399 (inactive),-2.9e-05 (inactive),0.0031 (inactive),19% (inactive),27.8% (inactive)
CCN(C(=O)c1cn(C)c(=O)c2cc(OC)c(OC)cc12)c1ccccc1C,175,0.3% (inactive),12.8% (inactive),94.1%,-21.1% (inactive),114%,-0.59 (inactive),-2.6e-05 (inactive),0.00574 (inactive),0.738% (inactive),16.5% (inactive)
CCOc1ccc(Cn2nnc(C(=O)NCc3ccc(OC)cc3)c2N)cc1,509,-1.3% (inactive),15.4% (inactive),72.5%,-22.4% (inactive),100%,-0.536 (inactive),-2.2e-06 (inactive),0.00681 (inactive),17.5% (inactive),30.1% (inactive)
Cc1cc(NS(=O)(=O)c2ccccc2)no1,662,-5.5% (inactive),-5.5% (inactive),97%,-72.8% (inactive),122%,-0.56 (inactive),-5.2e-05 (inactive),0.00728 (inactive),11.7% (inactive),28.5% (inactive)
COc1cccc(-c2nc(CS(=O)(=O)CC(=O)N3CCc4ccccc4C3)c(C)o2)c1,813,-17.7% (inactive),-2% (inactive),93%,-74.3% (inactive),117%,-0.522 (inactive),-1.8e-05 (inactive),0.00747 (inactive),6.4% (inactive),16% (inactive)
O=c1[nH]c(NCc2ccccc2)nc2c1CCCC2,580,4.4% (inactive),-3.3% (inactive),112%,46% (inactive),101%,-0.348 (inactive),-3.1e-05 (inactive),0.00472 (inactive),-1.14% (inactive),-4.72% (inactive)
N#CC1=C(SCC(=O)NC23CC4CC(CC(C4)C2)C3)NC(=O)C(C#N)C12CCCCC2 (centres undefined),755,-9.3% (inactive),16.9% (inactive),100%,-142% (inactive),123%,-0.519 (inactive),-6.2e-05 (inactive),0.00603 (inactive),16.3% (inactive),-22.7% (inactive)
O=C(c1ccco1)N1CCN(c2cccc(Cl)c2)CC1,665,-1.9% (inactive),5.4% (inactive),115%,24.2% (inactive),91.6%,-0.507 (inactive),-7.7e-05 (inactive),0.00406 (inactive),-26.6% (inactive),-76.9% (inactive)
CC(C)CSc1nc2ccccc2n1CC(N)=O,314,3% (inactive),-6.3% (inactive),109%,33.6% (inactive),107%,-0.362 (inactive),-4.7e-05 (inactive),0.00549 (inactive),13.3% (inactive),15.2% (inactive)
O=C(NC(=O)c1cccc(F)c1)OC[C@@H]1CCCN2CCCC[C@H]12,600,-5.8% (inactive),-12.4% (inactive),77.9%,-55.2% (inactive),113%,-0.491 (inactive),1.1e-05 (inactive),0.00714 (inactive),8.41% (inactive),28.6% (inactive)
CSc1nc(N)nc(SCCS(=O)(=O)c2ccc(Cl)cc2)c1C#N,401,2.8% (inactive),24.9% (inactive),95.8%,-48% (inactive),113%,-0.442 (inactive),-2.1e-05 (inactive),0.00602 (inactive),5.62% (inactive),12.8% (inactive)
CN1CCCC(OC(=O)c2ccc3c(c2)OCCO3)C1 (centres undefined),214,-1.4% (inactive),23.1% (inactive),102%,-1% (inactive),70.3%,-0.418 (inactive),-6.9e-05 (inactive),0.00576 (inactive),-0.0614% (inactive),-12.6% (inactive)
O=C(Nc1ncc(Br)s1)C1CCCN1S(=O)(=O)c1cccc2cccnc12 (centres undefined),674,0.6% (inactive),39.7% (inactive),88.6%,-12.1% (inactive),105%,-0.583 (inactive),-2.2e-05 (inactive),0.00689 (inactive),4.87% (inactive),36.5% (inactive)
CC(C(=O)Nc1ccccc1-c1ccccc1)N1CCOCC1 (centres undefined),555,-17.7% (inactive),5.4% (inactive),89.4%,-27.4% (inactive),127%,-0.527 (inactive),-6.7e-05 (inactive),0.00481 (inactive),3.12% (inactive),86.4% (active)
CCN(CC)S(=O)(=O)c1ccc(NC(=O)Cn2cnc3ccccc3c2=O)cc1,321,-1.8% (inactive),15.7% (inactive),96%,-112% (inactive),108%,-0.483 (inactive),-0.000135 (inactive),0.0039 (inactive),12.3% (inactive),16% (inactive)
